Values joined by “and” are separate entries in the source; they are usually repeats but may differ in a detail not shown here. Equal values may be shown once. Among all 5,500 compounds or so, about 2,000 (36%) were called active. About 18% were inconclusive and are not listed. Cut-off read from the data, not from the text of the source: active = normalized growth mostly below about 0.91 (no sharp cut-off); inconclusive = no clear call, values can overlap the other calls; inactive = mostly above about 0.92. The list shows a part of the results.
Assay: chemical genetic growth profiling, strain panel (AID 1159580);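 note: tested at 20 µM; growth read once vehicle control cultures reached saturation at 30 °C; 1 = growth at the plate median or of vehicle wells; lower values mean less growth of the strain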
Details: S. cerevisiae deletion strains, growth OD

Measured: normalized growth

S=P(N1CC1)(N1CC1)N1CC1
inactive: locus YAL013W, strain DEP1, stronger effect = lower value 1.01 | locus YAL021C, strain ccr4, stronger effect = lower value 1 | locus YAL026C, strain drs2, stronger effect = lower value 1.01 | locus YAL030W, strain snc1, stronger effect = lower value 0.996 | locus YBL061C, strain skt5, stronger effect = lower value 1.01 | locus YBR009C, strain hhf1, stronger effect = lower value 1.01 | locus YBR021W, strain FUR4, stronger effect = lower value 0.946 | locus YBR023C, strain chs3, stronger effect = lower value 1.02 | locus YBR171W, strain sec66, stronger effect = lower value 1.01 | locus YBR229C, strain ROT2, stronger effect = lower value 1.01 | locus YBR231C, strain swc5, stronger effect = lower value 1.01 | locus YBR279W, strain paf1, stronger effect = lower value 0.999 | locus YCL011C, strain gbp2, stronger effect = lower value 1.01 | locus YCL016C, strain dcc1, stronger effect = lower value 0.999 | locus YCL029C, strain bik1, stronger effect = lower value 1.01 | locus YCL061C, strain MRC1, stronger effect = lower value 1 | locus YCL069W, strain vba3, stronger effect = lower value 1.01 | locus YCR088W, strain abp1, stronger effect = lower value 1.02 | locus YDL005C, strain med2, stronger effect = lower value 1.01 | locus YDL035C, strain GPR1, stronger effect = lower value 1.02 | locus YDL040C, strain nat1, stronger effect = lower value 1.01 | locus YDL074C, strain BRE1, stronger effect = lower value 1.01 | locus YDL101C, strain DUN1, stronger effect = lower value 1.01 | locus YDL134C, strain PPH21, stronger effect = lower value 1 | locus YDL192W, strain arf1, stronger effect = lower value 0.995 | locus YDR001C, strain nth1, stronger effect = lower value 1.01 | locus YDR069C, strain doa4, stronger effect = lower value 0.997 | locus YDR101C, strain arx1, stronger effect = lower value 0.997 | locus YDR137W, strain rgp1, stronger effect = lower value 1.02 | locus YDR150W, strain NUM1, stronger effect = lower value 1 | locus YDR159W, strain sac3, stronger effect = lower value 1 | locus YDR162C, strain NBP2, stronger effect = lower value 1.01 | locus YDR195W, strain ref2 0.971 | locus YDR297W, strain sur2, stronger effect = lower value 1 | locus YDR318W, strain mcm21, stronger effect = lower value 1.01 | locus YDR334W, strain swr1, stronger effect = lower value 1.01 | locus YDR335W, strain msn5, stronger effect = lower value 1 | locus YDR388W, stronger effect = lower value 1.01 | locus YDR392W, strain spt3, stronger effect = lower value 1.03 | locus YDR502C, strain sam2, stronger effect = lower value 0.996 | locus YEL003W, strain gim4, stronger effect = lower value 1 | locus YEL037C, strain rad23, stronger effect = lower value 1 | locus YEL061C, strain CIN8 (second series), stronger effect = lower value 1 | locus YEL061C, strain CIN8, stronger effect = lower value 1.01 | locus YER015W, strain faa2, stronger effect = lower value 1 | locus YER016W, strain bim1, stronger effect = lower value 1 | locus YER110C, stronger effect = lower value 1.01 | locus YER111C, strain swi4, stronger effect = lower value 0.99 | locus YER155C, strain BEM2 (second series), stronger effect = lower value 1.03 | locus YER155C, strain BEM2, stronger effect = lower value 1 | locus YER167W, strain BCK2, stronger effect = lower value 1.01 | locus YFR010W, strain ubp6, stronger effect = lower value 1.01 | locus YGL078C, strain dbp3, stronger effect = lower value 0.999 | locus YGL086W, strain mad1, stronger effect = lower value 1 | locus YGL167C, strain pmr1, stronger effect = lower value 1.01 | locus YGL173C, strain kem1, stronger effect = lower value 1.02 | locus YGL227W, strain vid30, stronger effect = lower value 1.01 | locus YGL240W, strain doc1, stronger effect = lower value 1.01 | locus YGL248W, strain PDE1, stronger effect = lower value 1.01 | locus YGL253W, strain hxk2, stronger effect = lower value 1.02 | locus YGR078C, strain PAC10, stronger effect = lower value 1.01 | locus YGR135W, strain pre9, stronger effect = lower value 0.996 | locus YGR229C, strain SMI1, stronger effect = lower value 0.971 | locus YGR252W, strain gcn5, stronger effect = lower value 0.985 | locus YHR013C, strain ard1, stronger effect = lower value 0.997 | locus YHR027C, strain rpn1, stronger effect = lower value 0.997 | locus YHR030C, strain SLT2, stronger effect = lower value 1.01 and 0.994 | locus YHR079C, strain IRE1 (second series), stronger effect = lower value 1 | locus YHR079C, strain IRE1, stronger effect = lower value 0.985 | locus YHR094C, strain hxt1, stronger effect = lower value 1 | locus YHR129C, strain ARP1, stronger effect = lower value 1.03 | locus YHR142W, strain chs7, stronger effect = lower value 1 | locus YHR200W, strain rpn10, stronger effect = lower value 0.997 | locus YIL066C, strain RNR3, stronger effect = lower value 1.02 | locus YIL073C, strain SPO22, stronger effect = lower value 0.993 | locus YIL125W, strain kgd1, stronger effect = lower value 1.01 | locus YIR030C, strain dcg1, stronger effect = lower value 1.02 | locus YJL092W, strain hpr5, stronger effect = lower value 1 | locus YJL095W, strain BCK1 (second series), stronger effect = lower value 1.01 | locus YJL095W, strain BCK1, stronger effect = lower value 1.02 and 1.01 | locus YJL115W, strain asf1, stronger effect = lower value 1.01 | locus YJL129C, strain trk1, stronger effect = lower value 1.02 | locus YJL134W, strain LCB3, stronger effect = lower value 1.01 | locus YJL154C, strain vps35, stronger effect = lower value 1.01 | locus YJL164C, strain tpk1, stronger effect = lower value 1.01 | locus YJL166W, strain qcr8, stronger effect = lower value 1.01 | locus YJL168C, strain set2, stronger effect = lower value 0.999 | locus YJL187C, strain SWE1 (second series), stronger effect = lower value 1.01 | locus YJR043C, strain POL32, stronger effect = lower value 1 | locus YJR066W, strain TOR1, stronger effect = lower value 0.976 | locus YJR075W, strain HOC1, stronger effect = lower value 1.01

From PubChem BioAssay AID1159580 (chemical genetic matrix, 2015)
